Bioassay records from PubChem.
HT1080 IDH1KD tx: qHTS for induction of synthetic lethality in tumor cells producing 2HG: qHTS for the HT-1080-IDH1KD cell line. HT-1080 IDH1 knockdown viability, ATP luminescence, 48 h. Potency, µM (highest dose often 46.1 µM), for inactives: top-dose activity, negative = toxicity, actives largely listed as cytotoxic. 360,000 compounds, 2% hits. AID 686971, 2013;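 also: 0% = DMSO wells and -100% = cell-free medium wells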
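CellTiter-Glo luminescence after 48 h compound exposure at 37 degrees C of IDH1-knockdown HT-1080 cells in 5% FBS RPMI. %Activity scaled between DMSO wells and cell-free media wells, with curves fitted and assigned curve classes.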
HT1080NT lethal: qHTS for induction of synthetic lethality in tumor cells producing 2HG: qHTS for the HT-1080-NT fibrosarcoma cell line | HT-1080-NT fibrosarcoma viability, CellTiter-Glo ATP luminescence, 48 h | Potency, µM (titrated, usually from 46.1 µM), inactives show at the top dose activity, negative = less viability, usual class: cytotoxic | 360,000 compounds, 1.6% hits | AID 686970, 2013;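 also: NT is the 2HG producing partner of a matched IDH1 knockdown line; 0% = DMSO-treated cells and -100% = media-only wells without cells; nearly all actives have a fitted effect of over 55% in size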
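HT-1080-NT fibrosarcoma cells (2HG-overproducing), 750 cells/well in RPMI with 5% FBS, dosed after 2 h and incubated 48 h at 37C. CellTiter-Glo luminescence normalized to DMSO and no-cell wells; concentration-response curves fitted and classed.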
MCF10A rereplic: A quantitative high throughput screen for small molecules that induce DNA re-replication in MCF 10a normal breast cells; MCF 10A DNA re-replication, Hoechst nuclear intensity, 48 h; AID 624296, 2012; Potency, µM (highest dose often 46.1 µM), for the others: at the highest dose activity, positive = re-replication, actives largely listed as activators; 350,000 compounds, 2.9% hits; also: % of control where 0% means no effect; nearly all actives have a fitted effect of over 50% in size
KB-V1 cytotox: qHTS assay for MDR1-selective chemotherapeutics: Primary screen using the drug-selected MDR subline cells KB-V1. 400,000 compounds, 3.4% hits. Potency, µM (series often up to 46.1 µM), actives largely listed as cytotoxic. KB-V1 MDR cells viability, CellTiter-Glo, 72 h. AID 1347076, 2019; also: % is scaled to controls: 0 for no effect and ±100 for the full control effect; nearly all actives have a fitted effect of over 60% in size
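In this primary screen, KB-V1 cells overexpressing P-gp are incubated with library compounds (lowest to highest concentration) for 72 h at 37 degrees C before a luminescent ATP viability read.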
KB-3-1 cytotox: qHTS assay for MDR1-selective chemotherapeutics: Primary screen using the parental adenocarcinoma cell KB-3-1 | KB-3-1 viability, CellTiter-Glo ATP luminescence, 72 h | Potency, µM (top dose mostly 46.1 µM), actives largely listed as cytotoxic | 400,000 compounds, 1.4% hits | AID 1347075, 2019; also: % is scaled to controls: 0 for no effect and ±100 for the full control effect; nearly all actives have a fitted effect of over 60% in size
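KB-3-1 parental drug-naive adenocarcinoma cells in DMEM/10% FBS, incubated 72 h at 37 C with pin-transferred compounds across a concentration series. Viability by CellTiter-Glo luminescence; concentration-response curves fitted after normalization.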
SW480 rerep: A quantitative high throughput screen for small molecules that induce DNA re-replication in SW480 colon adenocarcinoma cells; SW480 DNA re-replication, Hoechst DNA content imaging, 48 h; 340,000 compounds, 1.8% hits; Potency, µM (top dose mostly 46.1 µM), for the others: top-dose re-replication activation, most hits filed as activators; also: % of control where 0% means no effect; nearly all actives have a fitted effect of over 55% in size
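SW480 cells exposed to compounds for 48 hr at 37 C, 5% CO2, then Hoechst-stained 40 min. Nuclear DNA content imaged by fluorescence scanning (405 nm excitation, 500-530 nm emission); re-replication scored as increased high-intensity nuclei.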
* = called active by the depositor; i = inactive; ? = inconclusive; . = no result given. A selection: hits, their analogues and other compounds. The true share with any hit is near 8%. Calls follow the shape of the dose curve; as a rule, active = well fitted curve in the direction sought with a large enough effect; inconclusive = small, poorly fitted or top-dose-only effect, or another doubt; inactive = no such curve, though single readings can be large; an effect the other way counts as inactive or inconclusive. Potency is read from the fitted curve at half-maximal effect.

SMILES	HT1080 IDH1KD tx	HT1080NT lethal	MCF10A rereplic	KB-V1 cytotox	KB-3-1 cytotox	SW480 rerep
O=C(NCCCO)c1cc2c([nH]c3ccccc32)c(-c2ccccc2)n1	-24%	-10%	11%	?	?	-9%
CC1CC1c1ccc(/C=C(\C#N)C(=O)Nc2ccccc2Cl)o1 (stereo not drawn)	11%	6%	16µM*	?	i	4%
CCCn1c(=N)c(S(=O)(=O)c2ccc(F)cc2)cc2c(=O)n3ccccc3nc21	-3%	1%	?	i	i	?
Cc1csc(NC(=O)c2cc3c(s2)-c2ccccc2OC3)n1	-21%	-17%	15µM*	i	i	19%
OCCN(CCO)c1ccc(/C=C/c2ccnc3ccccc23)cc1	.	.	.	13µM*	?	.
O=C(CCC(=O)N1CC2CCCN2c2ccccc21)NCc1ccccc1 (stereo not drawn)	.	.	.	i	i	.
O=S(=O)(c1ccccc1)N1CCC(n2cnc3ccccc32)CC1	-1%	6%	5%	?	i	-5%
CC1CCC(C(C)C)C(OC(=O)COC(=O)c2cc(O)ccc2N)C1 (stereo not drawn)	?	?	23µM*	i	i	26µM*
Cc1ccc(-c2nc(NCCN3CCOCC3)c3ccccc3n2)cc1	?	?	-5%	i	i	0%
Cc1ccc(S(=O)(=O)NC(=O)NC2CCCCCCC2)cc1	.	.	-5%	.	.	-1%
C=CCN(CC=C)Cc1c(O)ccc2c1oc(=O)c1ccccc12	-2%	1%	5%	10µM*	i	-1%
O=C(Cc1csc(Nc2nc(=S)[nH]c3ccccc23)n1)NCc1ccc(Cl)cc1	-18%	-2%	16µM*	i	i	?
COc1ccccc1N1CCN(C(=O)Cn2c(=O)n3nc(-c4cccc(C)c4)nc3c3ccccc32)CC1	.	.	.	i	i	.
O=C(NNC1=C(C(=O)C(F)(F)F)CCC1)c1ccc(Cl)cc1	7.9µM*	?	-4%	i	i	2%
CCN(C(=O)c1cccs1)c1nnc(-c2ccncc2)s1	7%	?	27%	18µM*	i	-14%
NNc1ccc2c(C(F)(F)F)cc(C(F)(F)F)nc2n1	2%	1%	-10%	i	?	11%
O=C(CSc1nc2ccc(Nc3nc(N4CCCC4)nc(N4CCCC4)n3)cc2s1)NCc1ccco1	-2%	-6%	5.8µM*	i	i	-9%
O=C(C[n+]1ccccc1)NNc1ccccc1	4.6µM*	2.6µM*	19%	i	6.5µM*	2%
COc1c(Cl)cc(Cl)cc1CNCCSc1nnnn1C	.	.	.	i	i	.
O=C(Nc1ccc(F)cc1)Nc1cc(OCC(F)(F)F)cc(OCC(F)(F)F)c1	8.2µM*	7.3µM*	?	?	6.5µM*	?
O=C(NCc1cccc(F)c1)c1ccc(-n2cnc3cccnc32)cc1	.	.	.	i	i	.
CCC(=O)Nc1ccc2c(c1)ncn2-c1ccccc1OC	13%	14%	4%	i	i	-5%
Cc1ccc(S(=O)(=O)N2CCOCC2)cc1C(=O)OCC(=O)N1CCc2ccccc2C1	3%	?	24%	12µM*	i	-5%
COc1ccccc1NC(=O)Cn1c(=O)n(Cc2nc(-c3ccccc3)no2)c(=O)c2ccccc21	.	.	.	i	i	.
Cc1nc(N2CCCCC2)c2c(C)c(C(=O)Nc3cccc(C(F)(F)F)c3)sc2n1	-10%	?	18µM*	i	i	-149%
SMILES	HT1080 IDH1KD tx	HT1080NT lethal	MCF10A rereplic	KB-V1 cytotox	KB-3-1 cytotox	SW480 rerep
COc1cccc(-c2nnc(SCC(=O)N(C(C)C)C(C)C)o2)c1	-1%	0%	?	18µM*	i	0%
C=CCn1c(SCC(=O)Nc2sccc2C(N)=O)nc2ccccc2c1=O	?	?	7%	18µM*	?	?
Cc1ccnc(N2C(=O)c3ccccc3C2=O)c1	24%	17%	-2%	?	i	-4%
CCc1ccccc1NC(=O)Nc1nnc(N(C)Cc2ccccc2)s1	.	.	.	i	i	.
Cc1ccc(SC(C)C(=O)Nc2ccc(S(=O)(=O)N3CCOCC3)cc2)cc1 (stereo not drawn)	7%	12%	23%	12µM*	i	1%
Cc1cc(C)c2c(n1)nn1c(C)c(CCC(=O)NCc3ccc(Cl)cc3)c(C)nc21	.	.	.	i	i	.
CCn1ccnc1CN(C)Cc1cn(-c2cccc(C)c2)nc1-c1cccc(F)c1	-29%	-16%	5.8µM*	?	?	?
COc1ccc(-c2cc3nc(C)cc(N4CCN(C(=O)c5ccco5)CC4)n3n2)cc1	8%	6%	.	i	i	.
C=CC[n+]1c(-c2ccc(OC)c(OC)c2)csc1NNC(=O)Nc1ccccc1	16µM*	?	16%	18µM*	?	-2%
COc1cccc(C(=O)N/N=C(/CCC(=O)O)c2ccccc2)c1	17%	14%	-9%	i	i	-2%
Cc1ccc2c(CC(=O)OCC(=O)N(CC(C)C)c3c(N)n(Cc4ccccc4)c(=O)[nH]c3=O)coc2c1	-16%	?	?	i	i	6.5µM*
CC[C@]12c3[nH]c4cc(CCC(=O)N(C)C)ccc4c3CCN1C(=O)[C@@H](CC(=O)NCCN1CCOCC1)C[C@@H]2C(=O)N1CCN(C(=O)c2ccco2)CC1	10%	1%	?	i	i	0%
COCc1c(C#N)c(NCc2cc(OC)c(OC)c(OC)c2)nc(C)c1[N+](=O)[O-]	-22%	-13%	?	5.2µM*	?	0%
CN(CC(=O)Nc1ccccc1Cl)C(=O)c1cccc(S(=O)(=O)N2CCN(c3ccccc3)CC2)c1	-20%	-9%	2%	i	i	0%
N/C(=C\C(=O)c1cc(Cl)ccc1O)C(Cl)(Cl)Cl	13µM*	8.2µM*	12µM*	7.3µM*	?	10µM*
COc1ccc(C(CCNCc2ccccc2)c2ccc(F)cc2)cc1 (stereo not drawn)	16µM*	?	10%	18µM*	?	.
COc1cc(C)ccc1S(=O)(=O)N1CCN(C23CC4CC(CC(C4)C2)C3)CC1	6%	5%	?	13µM*	i	2%
